GLD-1 RNA inh: GLD-1-TGE RNA interaction inhibition (C. elegans); purified GLD-1 + fluorescein TGE RNA, fluorescence polarization; inhibition, % at 5.96 µM; 0.44% of 320,000 active;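 active means percent inhibition above a per-plate cutoff, the plate mean of test compounds plus 3 SD, cut at about 30% in these data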
Target sequence (Q17339 whole entry, looked up): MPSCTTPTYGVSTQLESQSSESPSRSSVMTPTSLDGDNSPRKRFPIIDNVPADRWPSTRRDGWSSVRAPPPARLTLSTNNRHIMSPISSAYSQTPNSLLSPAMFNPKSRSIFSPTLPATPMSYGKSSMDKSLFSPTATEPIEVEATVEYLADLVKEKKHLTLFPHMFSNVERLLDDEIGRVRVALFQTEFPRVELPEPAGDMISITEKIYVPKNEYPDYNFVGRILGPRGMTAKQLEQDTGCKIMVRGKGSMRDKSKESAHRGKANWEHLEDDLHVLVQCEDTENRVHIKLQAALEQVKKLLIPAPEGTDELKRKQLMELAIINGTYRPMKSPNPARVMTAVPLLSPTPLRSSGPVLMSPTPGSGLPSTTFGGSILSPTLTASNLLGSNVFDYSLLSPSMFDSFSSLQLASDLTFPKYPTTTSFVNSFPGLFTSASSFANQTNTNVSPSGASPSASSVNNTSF
BCLXL inh: Bcl-xL (human) inhibition; Q07817; GST-Bcl-xL / FITC-Bim BH3 peptide fluorescence polarization; inhibition, % at 10.9 µM; 0.7% of 320,000 active;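 active means inhibition above the mean of all tested compounds plus 3 SD, cutoff set per campaign, cut at about 30% in these data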;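 further: inhibitors lower millipolarization by displacing the labeled peptide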
MEX-5 binding: C. elegans MEX-5 TCR-2 RNA binding activity | Q9XUB2 | MEX-5/FITC-TCR2 RNA binding, fluorescence polarization; hits give low values | activity score (negative = inhibition of binding), % at 10 µM | 0.38% of 300,000 active | AID 1832;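 active means inhibition past about -25% in most replicates, and total fluorescence under double the plate's negative control median, limit read from the data; inconclusive means replicates evenly split on the limit, or fluorescence at least double controls; inactive means too little inhibition in most replicates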
EBV gp42 inh: EBV gp42 inhibition | Q1HVG2 | Fluorescence polarization binding assay, mP read-out | inhibition, % (tested at 21.74 µM) | 0.42% of 220,000 active; in the data active means inhibition above about 50%
Target sequence (Q1HVG2 whole entry, looked up): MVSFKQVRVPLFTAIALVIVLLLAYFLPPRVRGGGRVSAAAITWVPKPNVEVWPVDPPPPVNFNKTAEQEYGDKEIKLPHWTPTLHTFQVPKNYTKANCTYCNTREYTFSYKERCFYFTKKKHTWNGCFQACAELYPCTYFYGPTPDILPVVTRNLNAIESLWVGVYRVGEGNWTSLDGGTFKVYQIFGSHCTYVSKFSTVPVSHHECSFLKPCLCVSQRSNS
MCL1-BIM inh: disrupts human MCL1 binding to BIM-BH3 peptide | Q07820 | GST-MCL1 / FITC-Bim-BH3 fluorescence polarization | inhibition, % at 10.9 µM | 0.68% of 320,000 active;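 active means inhibition above the mean inhibition of all tested compounds plus 3 SD, set per campaign, cut at about 40% in these data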;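 further: higher means more loss of mP so more displacement of Bim peptide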
BCLXL inh confirm: counter-screen for MCL1 inhibitors: confirmation of human Bcl-xL inhibitors. shares compounds with MCL1-BIM inh. GST-Bcl-xL / FITC-Bim BH3 peptide FP binding. inhibition, % at 10.9 µM. 54% of 1,700 active. AID 2166;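 active means inhibition above a cutoff equal to the mean inhibition of all tested compounds plus 3 SD, cut at about 30% in these data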
MCL1 BIM confirm: confirmation of human MCL1 and BIM-BH3 interaction inhibitors; shares compounds with MCL1-BIM inh; GST-MCL1 / FITC-Bim-BH3 fluorescence polarization; inhibition, % at 10.9 µM; 61% of 1,700 active; AID 2168;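 active means inhibition above the average of all tested compounds plus 3 SD, cut at about 40% in these data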
Each line names hits and unclear results; the compound was inactive in the other large screens (follow-up assays come after a bar, where shown). In the library only some 1.3% were active in any assay of this set; here they are far more common.

N#CC1=C(N)n2c(s/c(=C\c3ccco3)c2=O)=C(C#N)C1c1ccco1 (centres undefined)	BCLXL inh 44, MCL1-BIM inh 55 | BCLXL inh confirm 104 | MCL1 BIM confirm 150
CN(Cc1cccs1)C(=O)COc1cccc2c1OC(C)(C)C2	none (no result: BCLXL inh, MEX-5 binding, EBV gp42 inh, MCL1-BIM inh)
C1=C(CCNCC2CCCCC2)CCCC1	none
Cc1cc(=O)c2c([nH]1)c(C)cc1[nH]c(C)c(C)c12	GLD-1 RNA inh 68, BCLXL inh 101, MCL1-BIM inh 100 (no result: MEX-5 binding, EBV gp42 inh) | BCLXL inh confirm inactive | MCL1 BIM confirm inactive
CN1CCc2c(sc3c2C(=O)NC(c2ccccn2)N3)C1 (centres undefined)	GLD-1 RNA inh 37, BCLXL inh 64, MEX-5 binding -51, MCL1-BIM inh 66 | BCLXL inh confirm 41 | MCL1 BIM confirm 52
CCN(CC(=O)Nc1c(F)cccc1F)C(=O)c1csc2c1CCCC2	none (no result: EBV gp42 inh)
Cc1cc[n+](-c2[nH]c(=O)sc2/C=N/N=C(\[O-])CCn2c3ccccc3c3ccccc32)cc1	MCL1-BIM inh 49.0 (no result: MEX-5 binding) | BCLXL inh confirm inactive | MCL1 BIM confirm 50.1
COc1ccccc1CNC(=O)C1CC(c2ccccc2C(F)(F)F)=NO1 (centres undefined)	none
COc1cc(C2C3CN(C)CC=C3C(C#N)=C(N)C2(C#N)C#N)ccc1OC(C)C (centres undefined)	BCLXL inh 59.6, MEX-5 binding -29.6, MCL1-BIM inh 65.8 | BCLXL inh confirm inactive | MCL1 BIM confirm inactive
CCC1CN(C(=O)N2CCC(C(=O)NCc3cccc(OC)c3OC)CC2)c2cc(C)ccc2O1 (centres undefined)	none (no result: EBV gp42 inh)
Cc1ccc(N2CC(C(=O)Nc3cccc(C(=O)NC4CC4)c3)CC2=O)cc1 (centres undefined)	none (no result: MEX-5 binding, EBV gp42 inh)
COc1cc2cc(C)c(SCC(=O)N3CCOCC3)nc2cc1OC	GLD-1 RNA inh 33, BCLXL inh 53, MCL1-BIM inh 56 | BCLXL inh confirm inactive | MCL1 BIM confirm inactive
CC(C)(C)OC(=O)N1CC=C2C(C#N)=C(N)C(C#N)(C#N)[C@H](c3cccnc3)[C@H]2C1	GLD-1 RNA inh 36.5, BCLXL inh 53.2, MEX-5 binding -28.0, MCL1-BIM inh 66.7 | BCLXL inh confirm 45.3 | MCL1 BIM confirm 47.2
CCOC(=O)C(C(=O)OCC)c1cc(Br)c2noc3c2c1C(=O)c1ccccc1-3	GLD-1 RNA inh 171, BCLXL inh 176, MEX-5 binding -32, EBV gp42 inh 133, MCL1-BIM inh 196 | BCLXL inh confirm 145 | MCL1 BIM confirm 148
COC(=O)c1cc(N2CCN(C)CC2)nc2ccccc12	GLD-1 RNA inh 85, BCLXL inh 138, MEX-5 binding inconclusive, EBV gp42 inh 82, MCL1-BIM inh 144 | BCLXL inh confirm inactive | MCL1 BIM confirm inactive
Cc1cccn2c(=O)c(C=O)c(N3CCN(c4ccccc4)CC3)nc12	BCLXL inh 37, MCL1-BIM inh 60 | BCLXL inh confirm 39 | MCL1 BIM confirm 49
O=C1CNC(=S)N1Cc1cccc(Cl)c1	none (no result: EBV gp42 inh)
Cc1cccc(NC(=O)CN2C(=O)N/C(=C/c3ccc(C)o3)C2=O)c1	none
O=C(N/N=C/c1cc(Cl)cc(Cl)c1O)c1ccncc1	GLD-1 RNA inh 67, BCLXL inh 72, EBV gp42 inh 57, MCL1-BIM inh 56 | BCLXL inh confirm 67 | MCL1 BIM confirm 67
CC1(C)CC(=O)C2=C(C1)N1C(=C(C#N)C2c2ccccc2Cl)N=C(N)c2ccccc21 (centres undefined)	none
COCCn1c(SCC(=O)N2CCCC2=O)nc2sc(C)c(C)c2c1=O	MCL1-BIM inh 75.9 (no result: EBV gp42 inh) | BCLXL inh confirm inactive | MCL1 BIM confirm inactive
CCCCN1Cc2c(nc3cc(-c4ccco4)[nH]n3c2=O)C1=O	MCL1-BIM inh 66.4 | BCLXL inh confirm 36.7 | MCL1 BIM confirm 50.5
Cc1cc(C)cc(Nc2cc(=O)n(C3CCCCC3)c(=O)[nH]2)c1	none
CCN1C=CC2=C(C#N)C(N)C(C#N)(C#N)C(c3ccccc3C(F)(F)F)C2C1 (centres undefined)	GLD-1 RNA inh 76, BCLXL inh 106, MEX-5 binding -32, MCL1-BIM inh 110 | BCLXL inh confirm 50 | MCL1 BIM confirm 64
O=C1CCCC2=C1C(c1ccc(O)c(O)c1)Nc1ccc3ncccc3c12 (centres undefined)	BCLXL inh 36.2, MCL1-BIM inh 49.9 | BCLXL inh confirm 41.1 | MCL1 BIM confirm 57.5
Cc1cc(C)c2cc3c(ccn3C3OC[C@H](O)[C@H](O)[C@H]3O)cc2n1 (some centres undefined)	BCLXL inh 88.3, EBV gp42 inh 94.1, MCL1-BIM inh 100.4 | BCLXL inh confirm 71.5 | MCL1 BIM confirm 86.2
Cc1ccc2[nH]c3c(c2c1)CN(C(=O)CN1CC(C)OC(C)C1)CC3 (centres undefined)	BCLXL inh 60.6, MCL1-BIM inh 61.6 (no result: MEX-5 binding) | BCLXL inh confirm 51.0 | MCL1 BIM confirm 59.7
O=C(CC1Nc2ccccc2NC1=O)Nc1cc(Cl)cc(Cl)c1 (centres undefined)	MEX-5 binding inconclusive
Cc1ccc(Cl)cc1NC(=O)c1ccccc1OCC(=O)N1CCOCC1	MCL1-BIM inh 63 (no result: EBV gp42 inh) | BCLXL inh confirm inactive | MCL1 BIM confirm inactive
CC1=CC(=O)C=C(C)C1=NOc1ccccc1[N+](=O)[O-]	none
C=CCN1/C(=C2/SC(=S)N(C)C2=O)Sc2ccccc21	none (no result: EBV gp42 inh)
Cc1ccccc1-c1nnn(CC(=O)Nc2ccc3c(c2)OCCO3)n1	none (no result: MEX-5 binding)
Cc1cc(C)c2nc(-c3ccccn3)cc(C(=O)Nc3ccc(S(=O)(=O)Nc4onc(C)c4C)cc3)c2c1	MCL1-BIM inh 41 | BCLXL inh confirm 30 | MCL1 BIM confirm 79
COc1ccc(C(C)=O)c2c(O)cccc12	none
Cc1cc(=O)oc2c(C)c(OCC(=O)NCCCN3CCOCC3)ccc12	none (no result: EBV gp42 inh)
Cc1ccnc(Nc2nc(-c3ccc(O)c(O)c3)cs2)c1	MCL1-BIM inh 42 (no result: EBV gp42 inh) | BCLXL inh confirm 36 | MCL1 BIM confirm 42
Cc1cc2c(cc1[N+](=O)[O-])NC(CNC(C)C)CC2 (centres undefined)	GLD-1 RNA inh 50.8, BCLXL inh 97.5, MCL1-BIM inh 96.0 | BCLXL inh confirm inactive | MCL1 BIM confirm inactive
Cc1ccc(NC(=S)Nc2ccc3nc(-c4ccccn4)c(-c4ccccn4)nc3c2)cc1C	GLD-1 RNA inh 103.1, BCLXL inh 121.7, MCL1-BIM inh 150.6 (no result: MEX-5 binding) | BCLXL inh confirm 61.1 | MCL1 BIM confirm 62.0
COC(=O)c1cc(NC(=O)Cc2cccs2)cc(C(=O)OC)c1	MCL1-BIM inh 44 (no result: EBV gp42 inh) | BCLXL inh confirm inactive | MCL1 BIM confirm inactive
O=c1ccc(-c2ccc(S(=O)(=O)Nc3ccccc3Cl)o2)n[nH]1	none (no result: EBV gp42 inh)
CC(OC(=O)CCc1nc2ccccc2c(=O)[nH]1)C(=O)c1ccc(C(C)(C)C)cc1 (centres undefined)	none
Cc1cc(NC(=O)CCC(=O)N(Cc2ccccc2)C2(C(=O)NC3CCCCC3)CCCC2)no1	none
CC(=O)c1nn(-c2ccc(Cl)cc2)c(=O)[nH]c1=O	none (no result: EBV gp42 inh)
CSCC(=O)N1CCc2ccc(NC(=O)c3ccccc3Cl)cc2C1	none (no result: EBV gp42 inh)
O=C1C(Cl)=C(NC(=O)c2ccccc2)C(=O)C(Cl)=C1NC(=O)c1ccccc1	BCLXL inh 36.4, MEX-5 binding -85.5, MCL1-BIM inh 56.5 (no result: EBV gp42 inh) | BCLXL inh confirm 53.8 | MCL1 BIM confirm 57.3
